Molecules are shown by their SMILES. Results filed as inconclusive are left out. A number with no mark means an inactive call. The source made the active and inactive calls. The call rests on the fitted dose curve; in most records, active means well fitted inhibition curve with a large enough effect in the repeat runs; inconclusive means weak or mixed curves; inactive means no such curve, though single readings can be large or run the other way.
On the % scale 0 is the no-effect control and ±100 the full control effect; potency means the concentration at half of the fitted maximal effect.

Chain of Cytochrome P450 2C9 (Homo sapiens) (P11712 whole entry, looked up): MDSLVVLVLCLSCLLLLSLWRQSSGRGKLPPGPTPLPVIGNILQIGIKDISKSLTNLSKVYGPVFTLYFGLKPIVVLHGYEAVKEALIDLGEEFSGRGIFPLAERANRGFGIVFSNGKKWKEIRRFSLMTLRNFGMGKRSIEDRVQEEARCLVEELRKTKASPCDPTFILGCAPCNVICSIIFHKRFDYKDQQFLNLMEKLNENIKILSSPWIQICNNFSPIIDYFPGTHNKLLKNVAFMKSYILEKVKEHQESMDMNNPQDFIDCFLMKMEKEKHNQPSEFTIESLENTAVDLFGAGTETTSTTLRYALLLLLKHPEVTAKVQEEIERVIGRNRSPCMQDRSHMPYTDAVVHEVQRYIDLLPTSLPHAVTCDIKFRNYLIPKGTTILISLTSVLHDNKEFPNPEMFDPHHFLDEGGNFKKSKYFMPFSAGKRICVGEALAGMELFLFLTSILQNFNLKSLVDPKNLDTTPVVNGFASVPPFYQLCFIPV

The assay deals with Cytochrome P450 2C9 (Homo sapiens) (UniProt P11712). The assay can be described thus: Cytochrome P450 Family 2 Subfamily C Member 9 (CYP2C9) small molecule antagonists: luciferase reporter qHTS assay (AID 1671198). Further: nearly all actives have a fitted effect of over 50% in size. As to conditions: P450-Glo CYP2C9 enzyme assay, luciferin luminescence; series mostly up to 115 µM; activity change, negative = inhibition: at the top concentration. The text has this:
U.S. Tox21 Program National Center for Advancing Translational Sciences [NCATS] U.S. Environmental Protection Agency [EPA] National Institutes of Environmental Health Sciences [NIEHS] National Toxicology Program [NTP] U.S. Food and Drug Administration [FDA] Tox21 Assay Overview: Cytochrome P450 (CYP) enzymes are membrane-bound hemeproteins that play a key role in metabolism of drugs and xenobiotics. Evaluation of the effect of chemicals on CYP isozymes is useful to minimize the adverse drug reactions and toxicities in drug development process. Tox21 chemicals were tested for their effect on CYP enzyme activities by using P450-Glo (TM) screening systems (Promega Corporation, Madison, WI). These systems provide a luminescent method containing proluciferin substrates and are converted to luciferin products by CYP isozymes. The luciferin products formed are detected with a luciferin detection reagent, and the amount of light produced is proportional to CYP activity. P450-Glo (TM) CYP2C9 screening system (Catalog. No. V9790) was used to detect the compounds that interfere in CYP2C9 activity.
Tox21 Assay Protocol Summary: Two ul of enzyme-substrate mix was dispensed into medium binding white/solid 1536-well plates (Greiner Bio-One North America Inc., Monroe, NC) using a BioRaptr Flying Reagent Dispenser (FRD, Beckman Coulter, Brea, CA). […] The assay plates were incubated at room temperature for 10 min. Then 2 ul of NADPH regeneration solution was added to each well of the assay plates using an FRD and incubated at 37C for 1 h. The reaction was stopped by adding 4 ul of detection reagent using an FRD and after 20 min incubation at room temperature the luminescence signal was measured using a ViewLux plate reader (Perkin Elmer, Shelton, CT). Data were expressed as relative luminescence units.
On the technique in general: Reporter assays use an easily measured gene product as a stand-in for the process of interest.
With `CC(C)CC(O)CC(C)C`, the “activity change, negative = inhibition” value is 0.927%. Consider `C=C(C)C(=O)OCCC(F)(F)C(F)(F)C(F)(F)C(F)(F)C(F)(F)C(F)(F)F`, for which the “activity change, negative = inhibition” value is -12.9%. As to `CC(CCc1ccc(O)cc1)NCCc1ccc(O)c(O)c1` (stereo not given), the “activity change, negative = inhibition” value was -18.6% [at 53 µM]. In the case of `C1CCCCC1`, the “activity change, negative = inhibition” value was -1.62%. On the same count and under the same terms, next, `CCCCCCCCCCCCCCN(C)C`: -16.9% [at 23.6 µM]; `NC(=O)CCCCC(N)=O`: -1.95%; `COc1ccc(C)cc1`: -7.2%. On to `COC(OC)OC`, for which the “activity change, negative = inhibition” value was 7.65%.

For the compound `CCC1CCC(CCC(=O)O)C1` (stereo not given), the Potency is 36.4 µM (active). On to `CC(C)N(C)C`, for which the “activity change, negative = inhibition” value was -6.15%. The same measure, in the same setting: the value for `O=C1NC(=O)c2cccc3cccc1c23` was 66.9%.

Turning to `CCN(Cc1cccc(S(=O)(=O)O)c1)c1ccc(C(=C2C=CC(=[N+](CC)Cc3cccc(S(=O)(=O)O)c3)C=C2)c2ccc(O)cc2S(=O)(=O)[O-])cc1`, the Potency is 6.83 µM (active). `NC(=O)c1ccccc1[N+](=O)[O-]`: the “activity change, negative = inhibition” value is 4.28%. As to `Cc1cc(CCCOc2c(C)cc(-c3noc(C(F)(F)F)n3)cc2C)on1`, the Potency was 8.71 µM (active). On to `Nc1c(Cl)cc(Cl)cc1[N+](=O)[O-]`, for which the “activity change, negative = inhibition” value was -8.08%. In the case of `COc1ccc(-c2cc(=S)ss2)cc1`, the Potency is 12.3 µM (active). Take `CCC(CO)(CO)[N+](=O)[O-]`: the “activity change, negative = inhibition” value was -4.31%. Regarding `CCC(C)(C)C(=O)O`, the “activity change, negative = inhibition” value was 6.62%. In the case of `CC(C)OC(=O)c1ccccc1C(=O)OC(C)C`, the Potency is 39.9 µM (active). As for `CC(C)N=C=NC(C)C`, the “activity change, negative = inhibition” value is 0.518%.

For `CCCCOC(=O)CCCCC(=O)OCCCC`, the Potency is 11.2 µM (active). Take `O=C(NS(=O)(=O)/C=C/c1ccccc1)c1ccc(F)cc1Cl`: the Potency was 10 µM (active). As for `CCCCCCCCCCCCCC(=O)OCC(O)CO` (stereo not given), the Potency was 22.4 µM (active).

On to `CC(=O)OCCC(C)CC(C)(C)C` (stereo not given), for which the “activity change, negative = inhibition” value was -10.4%. The same measure, in the same setting: next, `Nc1ccc(S(=O)(=O)NCc2ccccc2)cc1`: 68.7% [at 53 µM]; `C1=CCC2CC=CC2C1` (stereo not given): -13.9%.

For `CCN(CC)c1ccc(C(=C2C=CC(=[N+](CC)CC)C=C2)c2ccc(S(=O)(=O)O)cc2S(=O)(=O)[O-])cc1`, the Potency was 14.2 µM (active). Take `Cc1ccc(N(CC2=NCCN2)c2cccc(O)c2)cc1`: the “activity change, negative = inhibition” value is -7.6% [at 53 µM].

Consider `BrC(Br)C(Br)Br`, for which the “activity change, negative = inhibition” value was -13.5%. For `O=C(O)CCC(=O)OC[C@@H](NC(=O)C(Cl)Cl)[C@H](O)c1ccc([N+](=O)[O-])cc1`, the “activity change, negative = inhibition” value is -18.5% [at 53 µM]. On to `c1ccc2sc(SSc3nc4ccccc4s3)nc2c1`, for which the Potency was 9.52 µM (active). Consider `O=S(=O)(O)CO`, for which the “activity change, negative = inhibition” value is -7.23%. On the same count and under the same terms, next, `CC[C@H]1OC(=O)[C@H](C)[C@@H](O[C@H]2C[C@@](C)(OC)[C@@H](O)[C@H](C)O2)[C@H](C)[C@@H](O[C@@H]2O[C@H](C)C[C@H](N(C)C)[C@H]2O)[C@](C)(O)C[C@@H](C)/C(=N\OCOCCOC)[C@H](C)[C@@H](O)[C@]1(C)O`: -6.72% [at 53 µM]. For the compound `CC(C)C(O)C(C)(C)CO` (stereo not given), the Potency was 65.3 µM (active).

For `CC(=O)NNC(C)=O`, the “activity change, negative = inhibition” value was 5.2%.

As for `O=[N+]([O-])C1(Br)COCOC1`, the Potency was 7.1 µM (active).

In the case of `CC(=O)OCC1=C(C(=O)O)N2C(=O)[C@@H](NC(=O)CSc3ccncc3)[C@H]2SC1`, the Potency is 13.8 µM (active). As for `CCOc1ncc(F)c(=O)[nH]1`, the “activity change, negative = inhibition” value is -7.42% [at 53 µM].

For `Cc1ccc2nc(N)[nH]c(=O)c2c1Sc1ccncc1`, the Potency is 5.49 µM (active). As to `CCOC(=O)N1CCC(Nc2ccc(Cl)cc2N)CC1`, the Potency was 8.71 µM (active).

Values taken from PubChem BioAssay (Tox21).
